Screening data (PubChem BioAssay)
RmlCD inh 1536: inhibitors of Mycobacterium tuberculosis RmlC and RmlD coupled enzymes. RmlC+RmlD coupled enzyme assay, percent inhibition; primary screen in compound mixtures. P9WH09+P9WH11. inhibition, % at 3.6 µM. AID 1533. 160,000 tested, 0.03% active; in the data active = inhibition mostly above about 34%, no sharp cut-off
Target sequence (P9WH09 whole entry, looked up): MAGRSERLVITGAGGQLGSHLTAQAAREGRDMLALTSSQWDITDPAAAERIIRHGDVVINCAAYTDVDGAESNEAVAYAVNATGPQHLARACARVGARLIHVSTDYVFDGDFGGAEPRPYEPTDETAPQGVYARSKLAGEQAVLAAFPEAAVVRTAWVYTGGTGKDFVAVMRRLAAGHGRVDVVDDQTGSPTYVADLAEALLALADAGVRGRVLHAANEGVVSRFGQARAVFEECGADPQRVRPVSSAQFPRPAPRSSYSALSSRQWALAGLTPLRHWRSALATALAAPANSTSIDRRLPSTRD
Target sequence (P9WH11 whole entry, looked up): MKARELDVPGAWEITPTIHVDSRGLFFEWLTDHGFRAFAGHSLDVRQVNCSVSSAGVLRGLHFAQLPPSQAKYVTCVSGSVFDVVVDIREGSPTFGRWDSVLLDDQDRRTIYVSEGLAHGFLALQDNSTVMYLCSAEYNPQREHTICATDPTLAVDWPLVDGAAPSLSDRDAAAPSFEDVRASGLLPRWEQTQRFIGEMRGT
Active calls of the source: *. The entries come from a sample that favours hits as a whole.

SMILES | RmlCD inh 1536
CCOc1cccc(/C=C/c2cc(C(=O)O)c3ccccc3n2)c1OC | 1
CC(C)N(C(=O)CSc1nnnn1-c1ccc2c(c1)OCO2)C(C)C | 4
COc1ccccc1N1C(=O)C2C(C(=O)c3ccccc3)=NN(c3ccccc3OC)C2C1=O (stereo not drawn) | 7
COc1cc(C2NC(=O)NC3=C2C(=O)OC3)cc(OC)c1OC (stereo not drawn) | 3
CCC1CN(C(=O)Nc2ccc(C)cc2)c2cc(C)ccc2O1 (stereo not drawn) | -7
COCCCn1c(=O)/c(=C\c2ccc(OC(F)F)c(OC)c2)s/c1=C(/C#N)C(=O)NCCOC | 66*
COc1ccc(Oc2c(C)oc3c(CN4CCOCC4)c(O)ccc3c2=O)cc1 | 5
Cc1ccc(C)c(NC(=O)CN(C)S(=O)(=O)c2cccc3cccnc23)c1 | -7
Cc1nn(Cc2ccccc2)c(Cl)c1C(=O)OC(C)C#N (stereo not drawn) | -8
COc1ccc(C(=O)CSc2nc3ncccc3[nH]2)cc1OC | 32
O=C(/C=C/c1ccc(F)cc1)Nc1ccc2[nH]c(=O)[nH]c2c1 | 8
O=C(COC(=O)c1ccc([N+](=O)[O-])o1)Nc1cccc2ccccc12 | -4
Cc1cccc(N=Cc2cc(Br)cc(Cl)c2O)c1 | -15
COCCCn1c(=O)/c(=C\c2ccccc2OC(F)F)s/c1=C(/C#N)C(=O)NC(C)C | -8
Cc1ccc([N+](=O)[O-])cc1NC(=O)C(C)NS(=O)(=O)c1ccc(F)cc1 (stereo not drawn) | 80
Cc1oc2c(CN3CCOCC3)c(O)ccc2c(=O)c1-c1ccccc1 | 66*
Cc1ccc(S(=O)(=O)N(C)C)cc1NC(=O)C(C)Sc1ccccc1 (stereo not drawn) | -12
CCCCN(Cc1ccccc1)C(=O)CCN1C(=O)C2C3C=CC(C3)C2C1=O (stereo not drawn) | -4
O=C(NCc1csc(-c2cccs2)n1)C1CCC1 | -12
CCN(CC)c1ccc(NC2CC(=O)N(CCc3ccc(OC)cc3)C2=O)cc1 (stereo not drawn) | -1
COc1ccc(N(CC(=O)NCCC2=CCCCC2)S(=O)(=O)c2ccc(C)cc2)cc1OC | -15
CCC(C)C(NC(N)=O)C(=O)Nc1ccc(OCc2ccccc2)cc1 (stereo not drawn) | -8
CCn1c(C)nc2cc(C(=O)N/N=C/c3ccc(OC)cc3)ccc21 | 4
CCC(=O)Oc1ccc2c(C)c(Cl)c(=O)oc2c1 | 43*
COc1ccc(-n2c(=O)/c(=C\c3cccs3)s/c2=C(/C#N)C(=O)NCCN2CCOCC2)cc1 | 0
SMILES | RmlCD inh 1536
CCOC(=O)CC(=O)CSc1nc(CC)c(C)cc1C#N | 36*
O=C(CSc1ncn[nH]1)CSc1ncn[nH]1 | 14
CN(C)CCn1c(N)nc2ccccc21 | -8
COc1ccc(-c2cc(=NC(CC(C)C)C(=O)O)c3cc(C)ccc3o2)cc1 (stereo not drawn) | -9
Cc1oc2c(CN3CCCC3)c(O)ccc2c(=O)c1Oc1ccccc1Br | 9
CCOC(=O)CC(=O)CSc1nc2ccc(C)cc2cc1C#N | -13
CC1CN(S(=O)(=O)c2cccc(C(=O)OCc3cc(=O)oc4cc(O)ccc34)c2)CC(C)O1 (stereo not drawn) | 64*
CNC(=S)N/N=C/c1cc(Br)cc(Br)c1O | -8
CCn1c(C)nc2cc(C(=O)N/N=C(\C)c3ccc(OC)cc3O)ccc21 | 37*
CCC(CC)NC(=O)Nc1ccc(C)cc1 | 3
Nn1c(SCC(=O)N2CCOCC2)nnc1C1CC1 | -9
Cc1cc(=O)oc2cc(NS(=O)(=O)c3ccccc3)ccc12 | 43*
O=C(CSc1ncnc2nc[nH]c12)Nc1nnc(SCc2ccc(Cl)c(Cl)c2)s1 | 16
CN(C)S(=O)(=O)c1ccc(S(=O)(=O)Nc2ccc3c(c2)oc2ccccc23)cc1 | -1
Cc1ccc(C(=O)O)cc1N=Cc1cc(Br)cc(Br)c1O | 45*
CC(COc1ccccc1)N1CCC(CO)(Cc2ccccc2)CC1 (stereo not drawn) | 8
N#Cc1cnc(NOCc2ccc(Cl)cc2)nc1 | 1
Cn1c(=O)c([N+](=O)[O-])c(NCC2CCCO2)c2ccccc21 (stereo not drawn) | -1
CCOc1ccc(CN2CCN(Cc3cccn3-c3nccs3)CC2CCO)cc1 (stereo not drawn) | 72
O=S(=O)(NCc1c(Cl)cccc1Oc1ccccc1)c1ccc(F)cc1 | -1
COCCCNC(=S)N1CCC(NC(=O)Nc2ccc(C)cc2)CC1 | 38
CCOC(=O)N1CCc2c(sc(NC(=O)CN(CC)CC)c2C#N)C1 | -7
COc1ccc(-c2cc(=Nc3ccc(C)cc3)c3ccccc3o2)cc1 | 0
CCCC(=O)c1ccc(O)cc1O | -6
CCn1c(C)nc2cc(C(=O)N/N=C(\C)c3ccc(N4CCOCC4)cc3)ccc21 | 9
Cc1nc2cc(Nc3ccncc3)ccc2s1 | 21
Cc1nc2c(Br)c(C)nn2c2c1CCC2 | 5
CN(C)c1cccc(C(=O)OCc2cc(=O)oc3cc(O)ccc23)c1 | 11
Nn1c(SCc2cccc(Br)c2)nnc1-c1ccncc1 | -7
CC(C)CC1(C)N=C(c2ccccc2)C(=S)N1 (stereo not drawn) | 85
